Test results from PubChem BioAssay AID624260 (Broad Institute, 2012).
The whole screen tested about 44,000 compounds, of which about 30 (0.07%) were called active. Another 1% or so got no clear call; they are omitted. Rule as the data show it: active = inhibition above about 54% (passing the limit was not always enough); inconclusive = no clear call, values can overlap the other calls. Only a selection was taken, and actives are over-represented in it overall.

These molecules were tested against Histone-lysine N-methyltransferase NSD2 (Homo sapiens) (UniProt O96028) (assay: NSD2 histone methyltransferase activity blockers – biochemical, plate reader, single point, primary screen (AID 624260;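 also: inhibitors reduce the monomethyl H3K36 fluorescence signal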)). Details: NSD2-SET H3K36me1 DELFIA fluorescence, at 12.5 µM, stronger effect = higher value.
Histone-lysine N-methyltransferase NSD2 (Homo sapiens), sequence (O96028 whole entry, looked up): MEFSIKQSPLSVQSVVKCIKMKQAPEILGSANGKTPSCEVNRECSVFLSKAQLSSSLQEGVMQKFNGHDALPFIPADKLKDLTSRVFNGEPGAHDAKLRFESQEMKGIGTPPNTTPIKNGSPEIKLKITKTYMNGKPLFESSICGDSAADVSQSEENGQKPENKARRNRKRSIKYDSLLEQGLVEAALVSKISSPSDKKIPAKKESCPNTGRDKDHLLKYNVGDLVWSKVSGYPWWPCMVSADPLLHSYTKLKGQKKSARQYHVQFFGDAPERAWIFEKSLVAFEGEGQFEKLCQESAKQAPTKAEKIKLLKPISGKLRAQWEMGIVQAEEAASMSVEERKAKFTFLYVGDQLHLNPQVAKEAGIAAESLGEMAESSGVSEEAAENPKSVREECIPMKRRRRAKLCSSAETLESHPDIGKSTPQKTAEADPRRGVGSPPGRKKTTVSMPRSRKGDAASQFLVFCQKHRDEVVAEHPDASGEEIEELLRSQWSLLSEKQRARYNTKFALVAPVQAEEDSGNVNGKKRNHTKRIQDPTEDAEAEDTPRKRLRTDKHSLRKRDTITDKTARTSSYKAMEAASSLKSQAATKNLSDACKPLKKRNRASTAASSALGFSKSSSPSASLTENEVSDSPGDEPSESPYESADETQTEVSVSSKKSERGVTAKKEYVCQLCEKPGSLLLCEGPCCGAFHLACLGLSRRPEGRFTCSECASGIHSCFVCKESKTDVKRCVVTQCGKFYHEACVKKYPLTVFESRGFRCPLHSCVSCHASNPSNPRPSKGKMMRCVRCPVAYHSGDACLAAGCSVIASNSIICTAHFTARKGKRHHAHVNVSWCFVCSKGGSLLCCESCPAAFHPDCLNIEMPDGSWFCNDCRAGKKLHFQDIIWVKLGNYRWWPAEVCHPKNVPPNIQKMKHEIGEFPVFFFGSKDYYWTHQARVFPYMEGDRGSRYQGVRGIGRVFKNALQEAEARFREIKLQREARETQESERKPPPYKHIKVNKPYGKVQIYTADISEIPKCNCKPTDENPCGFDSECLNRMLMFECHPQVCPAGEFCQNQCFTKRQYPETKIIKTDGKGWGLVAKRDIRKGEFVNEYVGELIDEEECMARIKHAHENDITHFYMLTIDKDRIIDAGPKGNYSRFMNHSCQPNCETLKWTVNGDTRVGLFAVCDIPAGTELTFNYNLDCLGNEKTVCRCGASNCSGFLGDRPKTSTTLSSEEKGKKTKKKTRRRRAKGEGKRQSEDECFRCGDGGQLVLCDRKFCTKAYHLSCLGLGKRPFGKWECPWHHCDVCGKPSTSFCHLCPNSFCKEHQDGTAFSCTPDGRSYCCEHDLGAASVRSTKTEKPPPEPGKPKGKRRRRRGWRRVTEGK
For `C[C@@H](NC(=O)C[C@H]1C[C@@H]2c3cc(NC(=O)C4CCC4)ccc3O[C@@H]2[C@@H](CO)O1)c1ccccc1`, the inhibition was -3.13% (inactive). For `C[C@H](CO)N1C[C@H](C)[C@@H](CN(C)S(=O)(=O)c2ccccc2)Oc2ncc(-c3ccncc3)cc2C1=O`, the inhibition was 4.23% (inactive). With `CN(C)C(=O)C[C@@H]1C[C@@H]2c3cc(NC(=O)C4CCOCC4)ccc3O[C@@H]2[C@@H](CO)O1` the inhibition was -0.279% (inactive). `COc1ccc(S(=O)(=O)Nc2ccc3c(c2)C(=O)N([C@@H](C)CO)C[C@H](C)[C@H](CN(C)Cc2ccc4c(c2)OCO4)OCCCC[C@H](C)O3)cc1` was tested, and the inhibition was 2.05% (inactive). With `C[C@H]1CN([C@@H](C)CO)S(=O)(=O)c2ccc(-c3cccc(C#N)c3)cc2O[C@H]1CN(C)CC1CC1` the inhibition was 18.1% (inactive). For `COC(=O)C[C@@H]1C[C@H]2c3cc(NC(=O)CN(C)C)ccc3O[C@H]2[C@H](CO)O1`, the inhibition was 6.16% (inactive). With `C[C@@H]1CN([C@H](C)CO)C(=O)c2cc(NC(=O)C3CCCCC3)ccc2O[C@@H](C)CCCCO[C@H]1CN(C)S(C)(=O)=O` the inhibition was -14.3% (inactive). In the case of `COc1ccc(-c2cnc3c(c2)C(=O)N([C@@H](C)CO)C[C@@H](C)[C@H](CN(C)C)O3)cc1`, the inhibition is reported as 9.08% (inactive). With `CC(/C=C/C(=O)NO)=C\c1ccccc1OCc1ccc(COc2ccc3ccncc3c2)cc1` the inhibition was -5.12% (inactive). With `CCCC#Cc1ccc2c(c1)O[C@H](CN(C)C(=O)c1ccncc1)[C@H](C)CN([C@H](C)CO)S2(=O)=O` the inhibition was 5.45% (inactive). For `C[C@H](CO)N1C[C@H](C)[C@H](CN(C)Cc2cccnc2)Oc2ncc(C3=CCCC3)cc2C1=O`, the inhibition was 1.28% (inactive). `COc1cccc(S(=O)(=O)N(C)C[C@H]2Oc3cc(C#CCN(C)C)ccc3S(=O)(=O)N([C@H](C)CO)C[C@H]2C)c1` was tested, and the inhibition was 1.49% (inactive). With `CCCN(C)C[C@H]1Oc2cc(C#CCC3CCCC3)ccc2S(=O)(=O)N([C@@H](C)CO)C[C@@H]1C` the inhibition was 1.41% (inactive). For `C[C@H](CO)N1C[C@H](C)[C@@H](CN(C)S(=O)(=O)c2ccc(F)cc2)Oc2ccc(NC(=O)CCCCCC(=O)Nc3ccccc3N)cc2CC1=O`, the inhibition was -1.08% (inactive). For `Cc1noc(C)c1NC(=O)Nc1ccc2c(c1)C(=O)N([C@@H](C)CO)C[C@H](C)[C@@H](CN(C)Cc1ccncc1)OCCCC[C@@H](C)O2`, the inhibition was -3.95% (inactive). With `O=C(Nc1ccc2c(c1)[C@H]1C[C@@H](CC(=O)N3CCc4ccccc4C3)O[C@H](CO)[C@H]1O2)Nc1ccccc1F` the inhibition was 2.01% (inactive). With `C[C@H](CO)N1C[C@H](C)[C@@H](CN(C)S(=O)(=O)c2cccs2)Oc2ccc(NC(=O)Nc3ccc(C(F)(F)F)cc3)cc2CC1=O` the inhibition was -1.82% (inactive). With `COCC(=O)Nc1ccc2c(c1)[C@H]1C[C@H](CC(=O)NCc3ccccn3)O[C@H](CO)[C@H]1O2` the inhibition was 2.78% (inactive). With `O=C(C[C@H]1CC[C@@H](NC(=O)Nc2ccc(F)cc2)[C@H](CO)O1)NCc1cccc(F)c1` the inhibition was 9.13% (inactive). For `C[C@H](CO)N1C[C@H](C)[C@@H](CN(C)Cc2ccccc2)OCCCC[C@H](C)Oc2ccc(NC(=O)Cc3ccccc3)cc2C1=O`, the inhibition was -3.29% (inactive). `CCCC#Cc1cnc2c(c1)C(=O)N([C@H](C)CO)C[C@@H](C)[C@@H](CN(C)C(=O)C1CCOCC1)O2` was tested, and the inhibition was 11.1% (inactive). With `O=C(C[C@@H]1C[C@@H]2c3cc(NC(=O)C4CCOCC4)ccc3O[C@@H]2[C@@H](CO)O1)NC1CCCCC1` the inhibition was 0.0335% (inactive). In the case of `CC(C)CC#Cc1ccc2c(c1)O[C@H](CN(C)C(=O)c1cccnc1)[C@@H](C)CN([C@H](C)CO)S2(=O)=O`, the inhibition is reported as 0.112% (inactive). With `C[C@H](CO)N1C[C@H](C)[C@H](CN(C)Cc2ccccc2)OCCCC[C@H](C)Oc2ccc(NC(=O)c3ccccc3)cc2C1=O` the inhibition was 8.82% (inactive). `Cc1[nH]c(/C=C2\C(=O)Nc3ccc(S(=O)(=O)Cc4c(Cl)cccc4Cl)cc32)c(C)c1C(=O)N1CCC[C@@H]1CN1CCCC1` was tested, and the inhibition was 67.1% (active). With `C[C@@H]1CN([C@@H](C)CO)C(=O)c2c(c3ccccc3n2C)-c2ccccc2CO[C@@H]1CN(C)S(=O)(=O)c1ccc(F)cc1` the inhibition was -1.17% (inactive). For `C[C@H]1CN([C@@H](C)CO)C(=O)Cc2cc(NC(=O)Nc3cccc4ccccc34)ccc2O[C@@H]1CN(C)C`, the inhibition was 1.05% (inactive). `C[C@@H]1CN([C@@H](C)CO)C(=O)c2cc(-c3cccc(F)c3)cnc2O[C@@H]1CN(C)Cc1ccccc1` was tested, and the inhibition was -9.63% (inactive). For `CCC(=O)N(C)C[C@H]1Oc2cc(C#CCOC)ccc2S(=O)(=O)N([C@H](C)CO)C[C@H]1C`, the inhibition was -1.1% (inactive). In the case of `C[C@H](CO)N1C[C@H](C)[C@@H](CN(C)C(=O)Nc2ccc3c(c2)OCO3)Oc2ccc(NS(=O)(=O)c3ccc(Cl)cc3)cc2CC1=O`, the inhibition is reported as 1.14% (inactive). In the case of `C[C@@H]1CN([C@@H](C)CO)S(=O)(=O)c2ccc(Br)cc2O[C@@H]1CN(C)C(=O)CN(C)C`, the inhibition is reported as 16.9% (inactive). In the case of `COc1ccc(CN(C)C[C@@H]2OCCCC[C@@H](C)Oc3ccc(NS(=O)(=O)c4ccc(F)cc4)cc3C(=O)N([C@@H](C)CO)C[C@H]2C)cc1`, the inhibition is reported as -2.7% (inactive). For `Cc1ccc(-c2cnc3c(c2)C(=O)N([C@H](C)CO)C[C@@H](C)[C@H](CN(C)Cc2ccccc2C(=O)O)O3)cc1`, the inhibition was 12.9% (inactive). In the case of `C[C@@H]1CN([C@H](C)CO)C(=O)c2cc(NS(=O)(=O)c3cn(C)cn3)ccc2O[C@@H](C)CCCCO[C@@H]1CN(C)C(=O)CCC(F)(F)F`, the inhibition is reported as -0.203% (inactive). For `CCC(=O)N(C)C[C@@H]1Oc2cc(C#CCOC)ccc2S(=O)(=O)N([C@@H](C)CO)C[C@@H]1C`, the inhibition was 4.65% (inactive). With `C[C@H](CO)N1C[C@H](C)[C@@H](CN(C)S(=O)(=O)c2ccc(Cl)cc2)Oc2ccc(NS(C)(=O)=O)cc2CC1=O` the inhibition was 1.76% (inactive). For `C[C@@H]1CN([C@H](C)CO)S(=O)(=O)c2ccc(/C=C/c3ccccc3)cc2O[C@@H]1CN(C)Cc1ccccc1`, the inhibition was 9.82% (inactive).
